From PubChem BioAssay (NCI) come the findings set out here.

This is part of a sample that, as a whole, favours compounds with a hit. Of some 83,000 tested, about 20% had one in any assay.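 Method: cells in 96-well plates; compound added at one concentration; 48 h incubation; percent growth measured; values under 10 scored active.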 Values without a mark were called inactive. Calls of active or inactive are those of the source.

For this assay, the system named is HL-60(TB) leukemia. Kind of assay: NCI-60 one-dose screen, 48 h (100 = growth as untreated, 0 = no growth, -100 = all killed). The conditions noted are these: 10 µM unless noted.
Take `C[C@H]1[C@H](C)CC[C@]2(C(=O)OCCOCCOCC[P+](c3ccccc3)(c3ccccc3)c3ccccc3)CC[C@]3(C)C(=CC[C@@H]4[C@@]5(C)CC[C@H](OC(=O)C(Cl)Cl)C(C)(C)[C@@H]5CC[C@]43C)[C@H]12`: the growth is -48.3% (active).

Regarding `COc1ccc(O)c(-c2cc(-c3ccccc3)c(C#N)c(=O)[nH]2)c1`, the growth was 112%.

On to `N#Cc1c(-c2ccccc2)cc(-c2ccc(Nc3nc(Nc4ccc(F)cc4)nc(Nc4ccc(F)cc4)n3)cc2)nc1N`, for which the growth was 14.2%.

For the compound `COc1ccc(/C=C(\C#N)c2cc3ccccc3n2S(C)(=O)=O)cc1`, the growth is 89.6%.

With `Cc1csc(Nc2nc(-c3cccc(Cl)c3)nc(C(Cl)(Cl)Cl)n2)n1`, the growth was -10.2% (active).

Regarding `OC(CCN1CCCCC1)(c1ccccc1)c1ccccc1`, the growth is 130%.

For `Cn1nc(CC#N)c2c(=N)n(N)cnc21`, the growth is 84.4%.

Turning to `Cc1ccc(C)c2c1CCC2=O`, the growth is 134%.

`COCCNC(C)=O`: the growth is 107%.

As for `Cn1cc(C=O)c2ccccc21`, the growth is 92.8%.

Consider `N#CCNc1ccc(C(=O)O)cc1`, for which the growth was 99.2%.

For the compound `O=C1OC(c2ccc(-c3ccccc3)cc2)=C/C1=C/c1c(Cl)cccc1Cl`, the growth was 77.8%.

For the compound `CC(C)CSc1nc(N)nc2c1ncn2C1OC(CO)C(O)C1O` (stereo not given), the growth is 113%.

In the case of `CCOC(=O)c1cc(-c2ccccc2)nc(N)n1`, the growth is 101%.

As for `CC(C)(C)n1cc(-c2ccnc(NCCNS(=O)(=O)c3ccc(C(F)(F)F)cc3)c2)c(-c2ccccc2)n1`, the growth is 83.9%.

In the case of `CNC(=O)CCN1CCN(CC/C=C2\c3ccccc3Sc3ccc(Cl)cc32)CC1`, the growth is 50.2%.

For `COC(OC)c1ccccc1`, the growth was 77.6%.

As for `O=[N+]([O-])c1c(F)cccc1Nc1cccc(F)c1`, the growth is 100%.

In the case of `Nc1ncccc1O`, the growth was 51.6%.

As to `CC(=O)OC[C@]12CCC(C)(C)C=C1[C@H]1CC[C@@H]3[C@@]4(C)CCCNC(C)(C)[C@@H]4CC[C@@]3(C)[C@]1(C)CC2`, the growth is 0.652% (active).

In the case of `CC(C)(C)CC(C)(C)Nc1c(-c2ccc3c(c2)OCO3)nc2cnccn12`, the growth was 77.8%.

In the case of `CCC(C)C1NC(=O)C(CC(C)C)NC(=O)C(C)NC(=O)C(C(C)C)NC(=O)C(CCCCN)NC(=O)C(CC(C)C)NC(=O)C(C(C)C)NC(=O)[C@H](C)NC(=O)C(C(C)CC)NC(=O)C(CCCN=C(N)N)NC(=O)C(CCCCN)NC(=O)C(CCCN=C(N)N)NC(=O)C(CCCCN)NC(=O)C([C@H](C)CC)NC(=O)C(CCCCN)NC1=O` (stereo not given in full), the growth was -39.5% (active).

For the compound `Cc1ccc(/C(C#N)=C/c2ccc3c(c2)OCO3)cc1`, the growth is 67.5%.

Regarding `CC(=O)O[C@]1(C(C)=O)CCC2C3C[C@H](C)C4=CC(=O)CC[C@]4(C)C3CC[C@@]21C` (stereo not given in full), the growth was 87.4%.

For the compound `Nc1cc(-c2ccc(Cl)cc2)nn1-c1nnc(/C=C/c2ccco2)c(=O)[nH]1`, the growth is 52.2%.

Turning to `CCOc1cc2c(cc1OCC)C(c1cc(OC)c(O)cc1Cl)NCC2` (stereo not given), the growth was 91.7%.

On to `Cc1ccc(-c2noc(C)n2)cc1`, for which the growth is 100%.

As to `C=C(C)[C@@H]1CC[C@]2(CO)CC[C@]3(C)[C@H](CC[C@@H]4[C@@]5(C)CCC(NCCc6ccc(O)cc6)C(C)(C)[C@@H]5CC[C@]43C)[C@@H]12` (stereo not given in full), the growth was -50.4% (active).

`COc1cc(/C=C2\C=C(c3ccc(F)cc3)N(Cc3ccccc3)C2=O)cc(OC)c1OC`: the growth is 75.9%.

Turning to `CCOC(=O)C#Cc1c(C(=O)OCC)nnn1Cc1ccc(C(F)(F)F)cc1`, the growth was 39%.

`NC(=O)c1cccc(-n2ccc3cc(NC(=O)Nc4cc(C(F)(F)F)cc(C(F)(F)F)c4)ccc32)n1`: the growth was 39.3%.

As to `Cc1ccnc2c(OCc3ccccc3)cccc12`, the growth is 111%.

For `CN1CCN(C(=O)[C@@]2(C)CC[C@]3(C)CC[C@]4(C)C(=CC[C@@H]5[C@@]6(C)C/C(=C/c7ccncc7)C(=O)C(C)(C)[C@@H]6CC[C@]54C)[C@@H]3C2)CC1`, the growth was -8.87% (active).

Regarding `O=S(=O)(Nc1ccc(Cl)c(F)c1)c1ccc(-c2cnc(C3CC3)o2)cc1`, the growth is 0.942% (active).

Take `Nc1nc(SN=Nc2ccc(S(N)(=O)=O)cc2)c2[nH]cnc2n1`: the growth is -16% (active).

With `CCOC(=O)c1[nH]cc2c1CCc1sc(Nc3ccccn3)nc1-2`, the growth is 75.9%.

For the compound `CN(C)CC(O)c1ccc2cc(Br)c3ccccc3c2c1` (stereo not given), the growth is 43.7%.

Consider `O=C(O)c1ccc2c3ccc(C(=O)O)c4c(C(=O)O)ccc(c5ccc(C(=O)O)c1c25)c43`, for which the growth is 111%.

On to `Cc1ccc(-c2csc(NC(=O)c3ccccc3CN3C(=O)c4ccccc4C3=O)n2)cc1`, for which the growth is 95.3%.

As to `OC(c1cc2cc(Cl)c(Cl)cc2c2cc(C(F)(F)F)ccc12)C1CCCCN1` (stereo not given), the growth was -21% (active).
